Measurements from PubChem BioAssay AID743126 (The Scripps Research Institute Molecular Screening Center, 2013).
About 2,100 (0.57%) of roughly 370,000 compounds were called active. The entries come from a sample that favours actives as a whole. A number with no mark means an inactive call.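 The calls were made as follows: active = inhibition above mean plus 3 SD of compounds lying within the high and low control bounds (cut at about 19% in these data); inactive = the rest.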

Biological target: Group 3 secretory phospholipase A2 (Homo sapiens) (UniProt Q9NZ20)
Test: human group III sPLA2 inhibitors, primary screen, biochemical, QFRET, BODIPY PC-A2 liposome substrate (AID 743126);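 also: 0% = median of test compound wells and 100% = no enzyme DMSO wells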
Details: QFRET BODIPY PC-A2 liposome hydrolysis, fluorescence; at 12.2 µM; stronger effect = higher value

Sequence of Group 3 secretory phospholipase A2 (Homo sapiens) (Q9NZ20 whole entry, looked up): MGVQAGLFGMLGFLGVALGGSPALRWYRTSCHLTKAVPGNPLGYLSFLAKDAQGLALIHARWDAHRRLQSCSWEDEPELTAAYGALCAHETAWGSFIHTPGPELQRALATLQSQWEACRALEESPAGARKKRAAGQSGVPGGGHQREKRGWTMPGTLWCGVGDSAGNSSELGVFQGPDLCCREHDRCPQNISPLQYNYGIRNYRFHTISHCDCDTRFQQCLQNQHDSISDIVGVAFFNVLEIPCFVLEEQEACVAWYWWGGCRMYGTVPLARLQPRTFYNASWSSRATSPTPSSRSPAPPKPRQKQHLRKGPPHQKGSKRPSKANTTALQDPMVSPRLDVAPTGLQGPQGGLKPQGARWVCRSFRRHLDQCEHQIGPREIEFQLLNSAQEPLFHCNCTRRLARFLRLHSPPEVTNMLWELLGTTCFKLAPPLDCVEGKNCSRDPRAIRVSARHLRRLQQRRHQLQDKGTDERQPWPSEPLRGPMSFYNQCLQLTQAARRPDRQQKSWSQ

| SMILES | inhibition |
| --- | --- |
| COc1ccc(CCNC(=O)CCC(=O)NC2CCCCC2)cc1OC | 3.45% |
| COC(=O)[C@]12C[C@H](CC(=O)NCCCN3CCCC3=O)C(=O)N(CCc3ccc(OC)c(OC)c3)C1=C[C@H](COCc1ccccc1)O[C@@H]2C | 11.1% |
| COc1cc2c(cc1OC)C(c1ccccc1Br)NC(=O)C2 (configuration not stated) | 13.2% |
| COc1ccc(N2CCN(CCNS(=O)(=O)c3ccc(C(C)(C)C)cc3)CC2)cc1 | -8.25% |
| NC(c1csc(NC(=O)Nc2ccccc2Oc2ccccc2)n1)c1ccccc1Cl (configuration not stated) | 24.4% (active) |
| Cc1cc(-n2nc(C)cc2C)n2ncc(-c3ccccc3)c2n1 | 21.3% (active) |
| CCOC(=O)C1(Cc2cccc(OC)c2)CCN(C(C)COC)CC1 (configuration not stated) | -1.08% |
| Cc1cc(NCCc2c[nH]c3ccccc23)ccc1Oc1cccnc1 | 24.1% (active) |
| COc1cccc(NC(C)=[N+](C)CCNS(=O)(=O)c2ccc(Cl)cc2)c1 | 22.1% (active) |
| O=c1cnnc(Nc2ccccc2)[nH]1 | 6.17% |
| CCOC(=O)C1(Cc2cccc(OC)c2)CCCN(S(=O)(=O)c2cccnc2)C1 (configuration not stated) | 1.51% |
| Cc1ccc(-n2c(SCC(=O)Nc3ccc(S(=O)(=O)Nc4nccs4)cc3)nnc2-c2ccccn2)cc1 | -36.9% |
| CCOC(=O)NC(=O)/C(C#N)=C\c1ccccc1 | 22.2% (active) |
| CCOc1ccc2[nH]c(=O)c(CN(CCCO)C(C)=O)cc2c1 | -0.39% |
| CCOC(=O)C1(Cc2ccccc2)CCN(Cc2cn(C(C)=O)c3ccccc23)CC1 | -23.2% |
| CC(Oc1ccc2ccccc2c1)C(=O)NNC(=S)NC(=O)c1ccco1 (configuration not stated) | 20% (active) |
| O=C(CSc1nnc(-c2cccc(Cl)c2)n1Cc1ccco1)Nc1ccc(OCc2ccccc2)cc1 | -12.1% |
| O=C(NCCOc1ccccc1)c1ccccc1F | 8.32% |
| CC(C)c1cc(N=O)cc(C(C)C)c1O | -42.9% |
| COc1ccc(CCNC(=O)CSc2nc3c([nH]2)c(=O)n(C)c(=O)n3C)cc1 | 5.11% |
| COCCn1c(SCC(=O)Nc2cc(OC)ccc2OC)nc2c(c1=O)SC(C)C2 (configuration not stated) | 20.3% (active) |
| O=S(=O)(NC(=S)Nc1ccccc1)c1ccc(F)cc1 | -1.06% |

| SMILES | inhibition |
| --- | --- |
| COCCCNC(=O)CNC(=S)N(Cc1cc(OC)c(OC)c(OC)c1)C1CCCC1 | 26.1% (active) |
| COC(=O)c1cc(S(=O)(=O)N2CCN(c3ccccc3C)CC2)cn1C | 1.56% |
| C=C1C(C(C)C)N(C)C2=NC(c3ccccc3)CC(=O)N12 (configuration not stated) | 0% |
| Nc1[nH]c(/C=C2/CCCCC2n2[nH]c(=O)n(-c3ccccc3)c2=O)c(Cc2ccccc2)[n+]1Cc1ccccc1 (configuration not stated) | -5.57% |
| CCc1ccc(-c2nn(-c3ccccc3)cc2CSC(=N)N)cc1 | 15.7% |
| Cc1cc(C)n(-c2nc(C(F)(F)F)nc3ccccc23)n1 | 1.7% |
| Cc1nn(CCOc2ccccc2)c(=O)n1-c1ccccc1F | 3.1% |
| O=C(CSc1nnc(SCc2ccc(Cl)cc2)s1)N/N=C/c1ccccc1Cl | -4.99% |
| Nc1ccc2c(c1)C(O)c1ccc(Cl)cc1-2 (configuration not stated) | 19.6% (active) |
| COC(=O)C1CN(Cc2cn(Cc3ccc(F)cc3)nn2)CCS(=O)(=O)N1Cc1ccc(Cl)cc1 (configuration not stated) | -11.8% |
| CCOC(=O)C1=C(C)NC2=C(C(=O)CC(C)(C)C2)C1c1ccc2c(c1)OCO2 (configuration not stated) | 14.4% |
| CCN(CC)C(=O)CSc1nc2ccccc2n1CC(=O)N1CCN(c2ccccc2OC)CC1 | 0.24% |
| CC(C)C(C#CC1CC1)N(Cc1ccc2c(c1)OCO2)C(N)=NC(=O)/C=C/c1cccc(C(F)(F)F)c1 (configuration not stated) | 3.76% |
| c1csc(-c2nnc(SCc3nc4ccccc4[nH]3)o2)c1 | -4.46% |
| COc1ccc(C2CC(c3ccc(Cl)cc3Cl)Nc3nc(N)nn32)cc1OC (configuration not stated) | 0.41% |
| CCOC(=O)c1cccc(NC(=O)CN(C)S(=O)(=O)c2ccc(-c3cocn3)s2)c1 | -2.93% |
| CCOc1ccc(N(CC(=O)Nc2c(C)n(C)n(-c3ccccc3)c2=O)S(=O)(=O)c2ccc(Cl)s2)cc1 | -3.41% |
| Cc1ccc(C)c(S(=O)(=O)Nc2cc(C)on2)c1 | 6.47% |
| CN1C(=O)c2cc(NS(C)(=O)=O)ccc2OC[C@@H]2O[C@@H](CC(=O)NCc3ccc(-c4ccccc4)cc3)CC[C@H]21 | -2% |
| O=C(CCl)NC1CCCCN(Cc2cccc(C(F)(F)F)c2)C1=O (configuration not stated) | 7.99% |
| COC(=O)[C@]12C[C@H](CC(=O)NCc3cccc4ccccc34)C(=O)N(CCc3ccc(OC)c(OC)c3)C1=C[C@H](C1CCCC1)O[C@@H]2C | -20.3% |
| N#Cc1ccc(OC[C@@H](O)CN2CCC(C(O)(c3ccccc3)c3ccccc3)CC2)c(F)c1 | -15.8% |

| SMILES | inhibition |
| --- | --- |
| Cc1nc2ccc(C(=O)N3CCN(C(=O)C(C)(C)C)CC3)cc2n1C1CCCC1 | 3.1% |
| O=C(NC1CCC1)c1ccc(C#Cc2cccc(F)c2)c[n+]1[O-] | -4.97% |
| C=CCN1C(=O)[C@@H](CC(=O)N2CCN(C(=O)OCC)CC2)[C@]2(C(=O)OCC)CCCCC/C=C/12 | 3.8% |
| O=C(NCCCc1ccccc1)[C@H](Cc1ccccc1)NC1(C(=O)NCCc2c[nH]c3ccccc23)CCC1 | -86.7% |
| Oc1ccc(/C=C/c2c(F)cccc2F)c2cccnc12 | 16% |
| CSC1=NCCN1C(=O)Cc1cccc2ccccc12 | 7.18% |
| O=C1C(=O)N(Cc2ccc(-c3ccsc3)cc2)c2ccc(OC(F)(F)F)cc21 | 26% (active) |
| N#CCC[C@H]1CC[C@]2(CCCN(Cc3ccc(Cl)cc3)C2)O1 | 5.78% |
| Cc1nn(C)cc1C(=O)NNC(=S)Nc1ccc(Cl)cc1 | 7.95% |
| O=C(NC1CCC1)c1ccc(C#CC2CC2)cn1 | 8.79% |
| COc1ccc(C(N)c2csc(NC(=O)Nc3cccc(C(F)(F)F)c3)n2)cc1 (configuration not stated) | 27.4% (active) |
| NC[C@H](Cc1ccccc1)NCCc1cc(C(F)(F)F)cc(C(F)(F)F)c1 | 21.8% (active) |
| COC(=O)[C@]12C[C@H](CC(=O)NCc3ccccc3)C(=O)N(CCc3ccc(OC)c(OC)c3)C1=C[C@H](C(C)(C)C)O[C@@H]2C | -21.4% |
| Cc1ccc(-n2c(COc3ccccc3)nnc2SCC(=O)Nc2ccc3c(c2)OCCO3)cc1 | -18.3% |
| O=C(Nc1ccc(Br)cc1)OCCN1C(=O)CCC12CCC(c1ccccc1)CC2 (configuration not stated) | -1.44% |
| NC(Cc1ccc(F)cc1)c1csc(Nc2nncc3ccccc23)n1 (configuration not stated) | 9.76% |
| COC1=C[C@H](C(=O)NCCNC(C)=O)[C@H](C)[C@@H](c2ccccc2)CC1=O | -0.85% |
| O=C(NCc1ccco1)C1CCCN(S(=O)(=O)c2ccc(Cl)s2)C1 (configuration not stated) | -7.36% |
| CCCCN1CCN(C(=O)c2ccc3c(c2)NC(=O)C(C)(C)O3)CC1 | 5.11% |
| CCCCNC(=O)C[C@H]1C(=O)N(Cc2ccc(OC)cc2)C2=CCCC[C@@]21C(=O)OCC | 12.9% |
| COc1ccc(CN2C/C(=C/c3ccccc3)N3C(=O)C[C@@H](c4ccccc4)N=C23)c(OC)c1 | -11.6% |
| COC(=O)[C@H](C(C)C)N(CCc1cn(Cc2ccccc2)nn1)S(=O)(=O)c1ccc(F)cc1Br | -2.33% |

| SMILES | inhibition |
| --- | --- |
| CC(C)=CCCC1(C)C=Cc2c(ccc3c2[nH]c2cc(O)c(C)cc23)O1 (configuration not stated) | 22.9% (active) |
| COc1ccc(C2Nc3ccccc3C(=O)N2Cc2cccs2)cc1COc1c(C)cccc1C (configuration not stated) | 4.57% |
| CC(C)N1CCCCC(NC(=O)C(C)(C)C)C1=O (configuration not stated) | -4.58% |
| CCCCCOc1ccc(CSC2=NCCN2)cc1[N+](=O)[O-] | -1.57% |
| Cc1ccc(C2=CCN(C)C(=O)N2c2ccc(Cl)cc2)cc1 | -5.31% |
| COc1ccc(S(=O)(=O)NCCCCOc2ccc(Cl)cc2)cc1 | -35.8% |
| Cc1cc(-c2n[nH]c(=S)n2-c2ccc(C)c(C)c2)no1 | 20.5% (active) |
| CCc1ccc(NC2Nc3cc(C)nn3S2)cc1 (configuration not stated) | 23.9% (active) |
| CN(C(N)=NC(=O)/C=C/c1ccccc1)C(C#Cc1ccccc1)Cc1ccccc1 (configuration not stated) | 2.67% |
| CC(=O)c1cc(-c2ccc3ccccc3c2)c(=O)n2c1CCC2 | -7.07% |
| CC(NC(=O)COC(=O)C1CCN(S(=O)(=O)c2ccccc2C(F)(F)F)CC1)c1ccccc1 (configuration not stated) | -13.3% |
| Cc1cccc(-n2cnc(C(=O)Nc3cccnc3)c2)n1 | 8.64% |
| CC(=O)OC12CCCN(C1)/C(=C/c1ccncc1)C2 (configuration not stated) | 8.67% |
| Cc1ccc(C2CC(c3cccc(Br)c3)n3nc(N)nc3N2)cc1 (configuration not stated) | 9.36% |
| CCOC(=O)C1(Cc2cccc(OC)c2)CCCN(C(=O)CCSC)C1 (configuration not stated) | 19.5% (active) |
| COc1ccccc1OCCn1c(SCC(N)=O)nc2ccccc21 | 22.2% (active) |
| O=C(NNC(=S)NC1CC2CCC1C2)c1ccc(Cl)cc1 (configuration not stated) | 19.4% (active) |
| COc1ccccc1CCNC(=O)C1CCN(c2nc(C)cc(C)n2)CC1 | -0.08% |
| Cc1ccccc1CN1CCCCC(NC(=O)c2cccc(C#N)c2)C1=O (configuration not stated) | 14% |
| O=C1CC[C@@H](COc2ccc3[nH]cc(-c4ccccc4)c3c2-c2ccccc2)N1 | -47.7% |
| O=C(CCCCCN1C(=O)C2C3C=CC(C3)C2C1=O)Nc1ccccn1 (configuration not stated) | -2.55% |
